Results filed as inconclusive are left out. Unmarked numbers belong to inactive results. Calls of active or inactive are those of the source. The call rests on the fitted dose curve; in most records, active means well fitted activation curve with a large enough effect; inconclusive means small, poorly fitted or top-dose-only effect; inactive means no such curve, though single readings can be large or run the other way.
Potency means the concentration at half of the fitted maximal effect.

For the test, the target named is Cellular tumor antigen p53 (Homo sapiens) (UniProt P04637). Nature of the test: Primary qHTS for small molecule compounds that upregulate eGFP-tagged delta133p53alpha (in N-terminal) cells. (AID 2060322). Further: nearly all actives have a fitted effect of over 75% in size.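 On activation: series mostly up to about 56 µM; 0% = DMSO vehicle and 100% = reference activator.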 The conditions noted are these: NCI-H358 eGFP-delta133p53alpha fluorescence, 24 h; activation: stronger effect = higher value. The gist of the method: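 NCI-H358 cells pre-induced 24 h with 10 ng/ml doxycycline to express N-terminal eGFP-delta133p53alpha, then dosed 24 h at 37C without doxycycline; fixed, Hoechst-stained, GFP intensity by laser scanning cytometry, normalized to DMSO (0%) and 57.5 uM 5-azacytidine (100%).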
Sequence of Cellular tumor antigen p53 (Homo sapiens) (P04637 whole entry, looked up): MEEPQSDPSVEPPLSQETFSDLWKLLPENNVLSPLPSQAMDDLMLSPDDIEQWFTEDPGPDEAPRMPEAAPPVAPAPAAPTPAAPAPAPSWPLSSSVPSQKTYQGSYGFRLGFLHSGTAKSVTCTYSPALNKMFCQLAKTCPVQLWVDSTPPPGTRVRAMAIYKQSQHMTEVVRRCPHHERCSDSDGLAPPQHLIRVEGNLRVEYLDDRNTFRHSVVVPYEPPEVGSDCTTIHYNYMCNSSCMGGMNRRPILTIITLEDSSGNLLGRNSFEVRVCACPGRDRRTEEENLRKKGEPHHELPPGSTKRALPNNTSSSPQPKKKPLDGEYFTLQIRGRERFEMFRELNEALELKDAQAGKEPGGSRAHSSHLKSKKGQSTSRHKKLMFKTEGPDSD
(In general: In qHTS, concentration-response curves come from the screen itself.)
On to `Oc1cc(O)cc(C=Cc2ccc(O)c(O)c2)c1`, for which the activation is 8.33%.

On to `NC(CS)C(=O)O` (stereo not given), for which the activation was -24.3%.

`CCOCCOC(=O)/C=C/c1ccc(OC)cc1`: the activation is -3.95%.

Consider `COc1cc2c(NC3CCN(C)CC3)nc(N3CCCN(C)CC3)nc2cc1OCc1ccccc1`, for which the activation is 30.2%.

Take `CCOCCn1c(C2CCN(CCc3ccc(C(C)(C)C(=O)O)cc3)CC2)nc2ccccc21`: the activation is -6.69%.

As to `CC(C)(C)NCC(O)COc1cccc2c1C[C@H](O)[C@H](O)C2` (stereo not given in full), the activation is 0%.

For the compound `CC(C)[C@@H]1CC[C@@H](C)CC1=O`, the activation is 16.4%.

In the case of `Cc1ccnc(NS(=O)(=O)c2ccc(N)cc2)n1`, the activation was -10.9%.

On to `CC(=O)Nc1ccc(C(=O)O)cc1`, for which the activation is 26.6%.

As for `O=C(O)CN1C(=O)c2cccc3cccc(c23)C1=O`, the activation is -6.69%.

Take `COc1cccc2c1C(=O)c1c(O)c3c(c(O)c1C2=O)C[C@@](O)(C(=O)CO)C[C@@H]3O[C@H]1C[C@H](N)[C@H](O[C@@H]2CCCCO2)[C@H](C)O1`: the Potency was 15.5 µM (active).

As to `CC1(C)[C@H]2CC[C@]3(C)[C@@H](C(=O)C=C4[C@@H]5C[C@@](C)(C(=O)O)CC[C@]5(C)CC[C@]43C)[C@@]2(C)CC[C@@H]1O`, the activation is 3.97%.

In the case of `CC(C)COC(=O)c1ccc(N)cc1`, the activation was 2.82%.

Regarding `OCc1ccc(Cl)cc1Cl`, the activation was -7.53%.

In the case of `O=C(CS(=O)Cc1ccco1)NCC=CCOc1cc(CN2CCCCC2)ccn1` (stereo not given), the activation was 38.6%.

Regarding `CC(=O)NCCCCCC(=O)O`, the activation is 0.837%.

As to `O=C(CCBr)N1CCN(C(=O)CCBr)CC1`, the activation is 20.9%.

For the compound `CCC(Cc1c(I)cc(I)c(N)c1I)C(=O)O` (stereo not given), the activation is 29.9%.

For `CCN(CC)CCNC(=O)c1cc(Br)c(N)cc1OC`, the activation was 13%.

On to `CC(=O)[C@@]1(O)CC[C@H]2[C@@H]3C[C@H](C)C4=CC(=O)CC[C@]4(C)[C@H]3CC[C@@]21C`, for which the activation was -5.86%.

As for `C[C@@H]1[C@H](C)CC[C@]2(C(=O)O)CC[C@]3(C)C(=CC[C@@H]4[C@@]5(C)C[C@@H](O)[C@H](O)[C@@](C)(CO)[C@H]5CC[C@]43C)[C@@H]12`, the activation is 36.3%.

In the case of `OCc1ccccc1O[C@@H]1O[C@H](CO)[C@H](O)[C@H](O)[C@H]1O`, the activation is 15.8%.

Consider `CCCCCCCCCCCCCCCC[N+](C)(C)CCN(Cc1ccc(OC)cc1)c1ncccn1`, for which the Potency is 34.7 µM (active).

With `NC(N)=Nc1nc(CSCCC(N)=NS(N)(=O)=O)cs1`, the activation was 11%.

With `C[C@H]1C[C@@H]2[C@@H]([C@@H](O)C[C@@]3(C)[C@H]2CC[C@]3(O)C(=O)CO)[C@@]2(C)C=CC(=O)C=C12`, the activation was -16.2%.

Regarding `C[C@@]12CCC[C@H]1[C@@H]1CC[C@H]3C[C@@H](O)CC[C@]3(C)[C@H]1CC2`, the activation is -12.6%.

Take `C#C[C@]1(O)CC[C@H]2[C@@H]3CCC4=CC(=O)CC[C@@H]4[C@H]3CC[C@@]21C`: the activation is 7.34%.

`O=c1[nH]c(=O)n([C@H]2C[C@@H](O)[C@@H](CO)O2)cc1I`: the activation is 6.89%.

As for `COC(=O)C=CC(=O)OC`, the activation is -16.5%.

Turning to `O=C1CCCc2c(O)cccc21`, the activation is -14.1%.

In the case of `CC(=O)N[C@H]1[C@@H]([C@H](O)[C@H](O)CO)OC(C(=O)O)=C[C@@H]1N=C(N)N`, the activation was -10.7%.

`CN1CCN(N)CC1`: the activation was 0.837%.

`NCCC(O)(P(=O)(O)O)P(=O)(O)O`: the activation is -6.21%.

Regarding `COC(=O)c1cc(Cl)c(NC(C)=O)cc1OC`, the activation is 11.9%.

Take `O=c1[nH]c(=O)n([C@H]2O[C@H](CO)[C@@H](O)[C@@H]2O)cc1/C=C\Br`: the activation was 3.35%.

On to `CC1CCc2cc(F)cc3c(=O)c(C(=O)O)cn1c23` (stereo not given), for which the activation is 23.2%.

Take `CC[N+](CC)(CC(=O)Nc1c(C)cccc1C)Cc1ccccc1`: the activation is -10.9%.

Consider `CC(C)[N+](C)(C)CC(O)COc1cccc2ccccc12` (stereo not given), for which the activation was -17.5%.

On to `O=C1c2ccccc2C(=O)C1c1ccccc1`, for which the activation was -12.6%.

Consider `O=C(O)C1=CO[C@@H](O[C@@H]2O[C@H](CO)[C@H](O)[C@H](O)[C@H]2O)[C@@H]2C(CO)=CC[C@H]12`, for which the activation is 30.5%.

These data come from PubChem BioAssay (NCATS).
